IL1B secr inh = inhibitors of inflammasome signaling (IL-1 beta secretion); THP-1 LPS/ATP IL-1B secretion, AlphaLISA, 16 h; hits give low values; activity change, % at 57.5 µM; actives 4.7% (n = 360,000); in the data active = activity change below about -50%; inconclusive = mostly about -30% to -49%
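THP-1 cells pretreated 1 hr with compounds (up to 57.5 uM final), then stimulated with LPS (250 ng/mL final) plus ATP (1.25 mM final); secreted IL-1B measured by AlphaLISA after 16 hr, decreased signal indicating inhibition.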
DT40 TDP1 no CPT = qHTS for Inhibitors of human tyrosyl-DNA phosphodiesterase 1 (TDP1): qHTS in cells in absence of CPT; Potency, µM (top dose mostly 46.2 µM), for inactives: at the top dose activity change, negative = growth inhibition, hits mostly inhibitors; DT40 Tdp1-/- hTDP1 cells, no CPT, ATP luminescence, 48 h; actives 15% (n = 420,000); also: potency is read from the fitted curve at half-maximal effect; nearly all actives have a fitted effect of over 55% in size
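Chicken DT40 Tdp1-/- cells complemented with human TDP1, screened without camptothecin (DMSO vehicle only), 400 cells/well. Compounds pin-transferred, cells incubated at 37 °C for at least 48 hr. Growth read as ATP-dependent luminescence (CellTiter-Glo, 30 min at RT).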
HT1080 IDH1KD tx = kills HT-1080 cells with IDH1 knockdown; HT-1080 IDH1 knockdown viability, ATP luminescence, 48 h; Potency, µM (highest dose often 46.1 µM), for the others: at the highest dose activity, negative = toxicity, actives largely listed as cytotoxic; actives 2% (n = 360,000); AID 686971;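 also: potency is read from the fitted curve at half-maximal effect; 0% = DMSO wells and -100% = cell-free medium wells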
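Assay cells: HT-1080 with IDH1 knockdown, 750 per well, RPMI/5% FBS. Exposure: 48 h at 37 °C following 2 h pre-incubation. Read: CellTiter-Glo luminescence; fitted concentration-response, curve class assigned.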
DT40 TDP1 CPT = growth inhibition of DT40 Tdp1-/-;hTDP1 cells with camptothecin (screen for TDP1 inhibitors) | Potency, µM (top dose mostly 46.2 µM), inactives show at the top dose activity change, negative = growth inhibition, most hits filed as inhibitors | chicken DT40 Tdp1-/-;hTDP1 cells + 20 nM CPT, ATP luminescence, 48 h | actives 12% (n = 420,000); also: potency is read from the fitted curve at half-maximal effect; nearly all actives have a fitted effect of over 55% in size
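Cell growth measured by CellTiter-Glo luminescence after a minimum 48 h, 37 C compound exposure with 20 nM CPT in Tdp1-knockout DT40 cells stably expressing hTDP1, seeded 400/well; qHTS titration format.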
HT1080-NT tox = kills 2HG-producing HT-1080-NT fibrosarcoma cells; HT-1080-NT fibrosarcoma viability, CellTiter-Glo ATP luminescence, 48 h; AID 686970; Potency, µM (top dose mostly 46.1 µM), for inactives: at the top dose activity, negative = less viability, hits mostly cytotoxic; actives 1.6% (n = 360,000);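 also: NT is the 2HG producing partner of a matched IDH1 knockdown line; potency is read from the fitted curve at half-maximal effect; 0% = DMSO-treated cells and -100% = media-only wells without cells; nearly all actives have a fitted effect of over 55% in size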
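Fibrosarcoma NT cells, 750 per well in 5% FBS RPMI, were exposed to compound for 48 hours. Viability: CellTiter-Glo luminescence.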
Active calls of the source: *; u = inconclusive; x = not tested or not shown. In the library only some 19% were active in any assay of this set; here they are far more common. Unless noted, calls follow the shape of the dose curve; as a rule, active = well fitted curve in the direction sought with a large enough effect; inconclusive = small, poorly fitted or top-dose-only effect, or another doubt; inactive = no such curve, though single readings can be large; an effect the other way counts as inactive or inconclusive. Unless noted, % is scaled to controls: 0 for no effect and ±100 for the full control effect.

SMILES	IL1B secr inh	DT40 TDP1 no CPT	HT1080 IDH1KD tx	DT40 TDP1 CPT	HT1080-NT tox
COc1ccc2c(c1)C1OCCNC1CC2 (centres undefined)	5	-9%	4%	-8%	11%
Nc1nc(N)nc(NC2CC2)n1	x	-8%	x	17%	x
O=c1c2ccccc2nc(-c2ccc(Cl)cc2Cl)n1-c1nccs1	0	13µM*	u	u	u
CCc1ccccc1NC(=O)C1CCCN(c2ncnc3onc(C)c23)C1 (centres undefined)	x	9.2µM*	x	18µM*	x
NCC(CC(=O)O)c1ccc(Cl)cc1 (centres undefined)	-9	-15%	12%	-8%	5%
Cc1cc(C)c(C)c(/C=C(/C#N)C(N)=S)c1C	6	-5%	u	3%	u
CCCCC(=O)OCC(=O)C1(O)Cc2c(O)c3c(c(O)c2C(OC2CC(NC(=O)C(F)(F)F)C(O)C(C)O2)C1)C(=O)c1c(OC)cccc1C3=O (centres undefined)	u	2.1µM*	8.2µM*	1.2µM*	23µM*
Nc1ccccc1C(=O)OCC(=O)Nc1ccc(Br)cc1F	3	-7%	1%	-2%	9%
Cc1ccc(S(=O)(=O)NC(=O)NC2CCCC2)cc1	x	-1%	x	5%	x
CCN(CC)Cc1c[nH]c2ccccc12	-25	16µM*	-20%	10µM*	-16%
c1ccc(CN2COC3CCCCCC32)cc1 (centres undefined)	9	-18%	2%	u	28%
CCc1c(C(=O)OC)ncc2[nH]c3cc(OC)c(OC)cc3c12	x	6.5µM*	x	8.2µM*	x
Brc1ccccc1Cn1c(-c2cncs2)nc2ccccc21	5	16µM*	-22%	u	-8%
C/C(=N\OC(=O)NC(C)C)c1sc(-c2ccc(Cl)cc2)nc1C	-17	18µM*	-20%	u	-5%
O=c1[nH]/c(=C\c2ccc(N(CCCl)CCCl)cc2)c(=O)[nH]/c1=C\c1ccc(N(CCCl)CCCl)cc1	x	u	x	3.2µM*	x
CN1CCN(c2nc(N(C)C)oc(=O)c2C#N)CC1	6	3%	3%	0%	27%
CC(C)CC[C@@H](O)[C@](C)(O)C1CC[C@@]2(O)C3=CC(=O)[C@@H]4C[C@@H](O)[C@@H](O)C[C@]4(C)C3CC[C@]12C (some centres undefined)	0	-11%	9%	-5%	u
CN1Cc2c(c(C#N)c(N)n(C)c2=S)CC1(C)C	1	9%	3%	u	-5%
CCOCCC(=O)Nc1ccc2c(c1)c(=O)n(C)n2Cc1cccc(C(F)(F)F)c1	23	-20%	14%	-18%	u
O=C1NC(=O)N(CCC2=CCCCC2)C(=O)/C1=C\c1cccs1	-14	u	13%	u	0%
C[C@]12CCC3C(CC[C@H]4CC(O)CC[C@]34C)C1CC/C2=N/NC(=O)c1ccncc1 (some centres undefined)	46	23µM*	-1%	26µM*	-24%
COC(=O)C1=C(c2ccccc2)C[C@@H]2CC[C@H]1N2C(=O)NCCO	9	0%	4%	13%	15%
CCCCCCCCCCCCOCCOCCOCCOCCOCCOCCOCCOCCOCCO	x	6.7µM*	x	6.7µM*	x
